Source: PubChem (The Scripps Research Institute Molecular Screening Center)
Shown are actives, neighbours in structure and some others; about 4.1% of the full set was active somewhere.
hcDAF12 agonist = activators of H. contortus DAF-12 nuclear receptor; HEK293 hcDAF-12 lit1-tk-luc reporter, luminescence; 0% DMSO, 100% Δ7-dafachronic acid; 370,000 compounds, 1.4% hits; activation, % at 6.8 µM; AID 652067;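 active means activation above the mean of all tested compounds plus 3 SD, cut at about 5.5% in these data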
DAX1 inh-1 = inhibitors of DAX1 repression of SF-1 activated StAR promoter; HEK293T StAR-luciferase reporter, SF-1/DAX-1 repression relief; inhibition, % at 6.8 µM; 370,000 compounds, 1.1% hits;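 active means inhibition above the mean over all tested compounds plus 3 SD, cut at about 3.6% in these data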;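 further: higher inhibition means more luminescence from relief of DAX-1 repression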
ssDAF-12 act = activates DAF-12 receptor from parasite S. stercoralis. AID 652126. HEK293 ssDAF-12/GRIP1 lit1-tk-luc reporter, luminescence; % of 3 µM dafachronic acid response. 370,000 compounds, 1% hits. activation, % at 6.8 µM;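 active means activation above the mean over all tested compounds plus 3 SD, cut at about 0.9% in these data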
DAX1 inh-2 = inhibitors of human orphan nuclear receptor DAX1 (NR0B1). inhibition, % at 6.75 µM. HEK293 Gal4-DAX1 luciferase reporter, luminescence. P51843. AID 504766. 340,000 compounds, 0.99% hits;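 active means inhibition above the mean over all tested compounds plus 3 SD, cut at about 4.2% in these data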;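 further: inhibition shows as a rise in luminescence from relieved DAX1 repression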
Target sequence (P51843 207-470 limits assumed): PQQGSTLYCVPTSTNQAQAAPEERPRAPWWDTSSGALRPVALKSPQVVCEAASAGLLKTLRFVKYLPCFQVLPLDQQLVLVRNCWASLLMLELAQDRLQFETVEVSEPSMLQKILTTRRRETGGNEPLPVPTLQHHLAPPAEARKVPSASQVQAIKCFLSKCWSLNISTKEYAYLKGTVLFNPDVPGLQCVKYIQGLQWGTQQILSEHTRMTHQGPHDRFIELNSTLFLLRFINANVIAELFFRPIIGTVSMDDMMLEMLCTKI
hgDAF12 agonist = activates the H. glycines DAF-12 receptor ligand-binding domain. HEK293 GAL4-hgDAF12 UAS-luciferase reporter, agonist luminescence; normalized to butyrate control. activation, % at 6.8 µM. 370,000 compounds, 1.8% hits. AID 687014;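 active means activation above a cutoff set at the mean of all screened compounds plus 3 SD, cut at about 10% in these data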
Of the large screens only hits and unclear results are named; the others gave an inactive call.

COc1cc(-c2cc(=O)c3c(O)cc(O)cc3o2)cc(OC)c1OC	none (no result: DAX1 inh-2)
CN(C)c1ccc(Nc2ccc([N+](=O)[O-])cn2)cc1	DAX1 inh-2 5.4
O=C(CNC(=O)c1ccc(Cl)cc1Cl)OCCOc1ccccc1	DAX1 inh-1 3.9
O=C(Nc1cc(Cl)ccc1F)C1CCCN(c2nnc(-n3cccc3)s2)C1 (centres undefined)	none (no result: DAX1 inh-2)
CC(C)(C)C(=O)CSc1nnc(SCc2cccc3ccccc23)s1	none (no result: DAX1 inh-2)
N#CC1(NC(=O)CSc2nc3ccccc3s2)CCCCC1	none
CC(=O)c1cc(-c2cccc(CO)c2)c(=O)n2c1CCC2	none (no result: DAX1 inh-2)
O=C(Nc1ccc2c(c1)CCC2)c1ccc(Br)o1	hcDAF12 agonist 5.8, hgDAF12 agonist 13
O=c1c2ccccc2nnn1Cc1ccco1	none (no result: DAX1 inh-2)
O=c1c2ccccc2oc2cc(NCCCN3CCOCC3)ccc12	hgDAF12 agonist 12
CCCCCCCCN1C(=O)N2Cc3ccccc3C2CS1(=O)=O (centres undefined)	none (no result: DAX1 inh-2)
COc1ccc(C(=O)/C=C/Nc2ccc(S(=O)(=O)Nc3onc(C)c3C)cc2)cc1	DAX1 inh-1 3.9, ssDAF-12 act 1.2, hgDAF12 agonist 11
CN(C)C(CNC(=O)CCc1nc2ccccc2s1)c1ccccc1 (centres undefined)	DAX1 inh-2 5.5
CC(C)c1cc(C(C)C)c(S(=O)(=O)N2CCC(C(=O)NCC3COCCO3)CC2)c(C(C)C)c1 (centres undefined)	none (no result: DAX1 inh-2)
Cn1c(-c2ccc(F)c(F)c2)cc2onc(-c3ccccc3)c2c1=O	hgDAF12 agonist 12
CCOc1cc(/C=N/Nc2nc(Nc3ccccc3)nc(N3CCCCC3)n2)ccc1OCC(=O)O	none
N#Cc1ccc(S(=O)(=O)N2CCCc3nc(-c4ccc(Br)cc4)ccc32)cc1	ssDAF-12 act 1.4 (no result: DAX1 inh-2)
CCOC(=O)/C(C#N)=C/c1cn(CCC(=O)O)nc1-c1ccccc1	none
O=C(NNc1nc2c(F)cc(F)cc2s1)c1ccccc1	none
COc1ccc(/C=N\Nc2ccccn2)c(OC)c1	hgDAF12 agonist 11
COc1cccc(NC(=O)c2nnn(CCc3ccccc3)c2N)c1	DAX1 inh-2 6.0
Cc1ccc(CN2CCCCC(NC(=O)Nc3cccc(F)c3)C2=O)cc1 (centres undefined)	none (no result: DAX1 inh-2)
CCN(CC)c1ccc(NC(=O)CSc2nnc(SCc3ccc(Cl)cc3)s2)cc1	none (no result: DAX1 inh-2)
C=CCN1C(=O)[C@@H](CC(=O)NCc2ccc(C)o2)[C@]2(C(=O)OCC)CCCCC/C=C/12	none (no result: DAX1 inh-2)
CC(C)NC(=O)c1nc2ccccc2s1	ssDAF-12 act 3.2
c1ccc(OCc2nnc(-c3ccccc3)o2)cc1	none
C#CCSc1nnc(-c2ccc([N+](=O)[O-])cc2)o1	hgDAF12 agonist 12
CCN(Cc1ccncc1)C(=O)C(CO)c1ccccc1 (centres undefined)	hgDAF12 agonist 11.5
COc1ccc(NC(=O)CCC(=O)N/N=C/c2ccncc2)cc1	DAX1 inh-2 5.5
COC[C@@H]1CCCN1c1ccc2c(c1)OCCCN(C1CC1)S2(=O)=O	none (no result: DAX1 inh-2)
Nc1c(Cl)cc(C2=NCCn3nc4cc([N+](=O)[O-])ccc4c32)cc1Cl	hcDAF12 agonist 5.8
Cn1cccc1C(=O)NC(=O)CSc1nc2ccccc2s1	ssDAF-12 act 1.0
O=S1(=O)N[C@@H](Cc2ccccc2)COc2cccc(NCCCN3CCOCC3)c21	none (no result: DAX1 inh-2)
COc1ccc(OC(=O)NCCc2ccccc2)cc1	hgDAF12 agonist 13.0
COC(=O)[C@]12C[C@H](CC(=O)NCc3ccc(C)o3)C(=O)N(CCc3ccc(OC)c(OC)c3)C1=C[C@H](C(C)(C)C)O[C@@H]2C	none (no result: DAX1 inh-2)
COc1ccc(C(=O)NCCCc2ccccc2)cc1	hgDAF12 agonist 11 (no result: DAX1 inh-2)
Nc1[nH]c(C(=O)c2ccccc2)c(-c2ccc3ccccc3c2)c1C(=O)NCc1cccc2ccccc12	none (no result: DAX1 inh-2)
CCNS(=O)(=O)c1ccc2c(c1)NCC2	ssDAF-12 act 1.7
CCN(C)C(=O)CN1C(=O)C2CCCCN2C(=O)c2ccccc21 (centres undefined)	none (no result: DAX1 inh-2)
CC(C)c1ccc(OCC(=O)N2CCCCCC2)c(Br)c1	hgDAF12 agonist 11.4
O=C(NC1CCCC1)[C@@H]1CCCN1C(=O)[C@@H](NC(=O)N1CCOCC1)C1CCCCC1	none (no result: DAX1 inh-2)
Cc1ccsc1C(=O)Nc1ccc(O)c(-c2nc3ccccc3s2)c1	none
O=C(O)c1cccc(N/N=C/c2cccnc2)c1	ssDAF-12 act 2.3
CCCS(=O)(=O)N1CCN(C2CCC(C)CC2)CC1 (centres undefined)	DAX1 inh-2 5.7
COC(=O)c1cc(S(=O)(=O)N2CCN(C(C)=O)CC2)cn1C	none (no result: DAX1 inh-2)
Cc1c(S(=O)(=O)N2CCCCC2)c(=O)n(C)c(=O)n1C	DAX1 inh-2 4.3
OCCNCc1ccc(-c2ccccc2)cc1	none
CCn1c(SCC(=O)NN=Cc2c[nH]c3ccccc23)nc2ccccc21	none (no result: DAX1 inh-2)
CC(C)CNC(=O)OCc1cn(Cc2cccc(F)c2)nn1	none (no result: DAX1 inh-2)
Cc1noc(NS(=O)(=O)c2ccc(N/C=C\C(=O)c3cccc4ccccc34)cc2)c1C	DAX1 inh-2 6.6
CNS(=O)(=O)c1cn(CC(=O)NCc2ccc(OC)cc2)cc1S(=O)(=O)NC	none
O=C(NNc1nc2c(F)cccc2s1)c1ccccc1	DAX1 inh-2 10
CC(=O)c1cc2c(cc1NS(=O)(=O)c1ccccc1)OCO2	none
CCC(=O)Nc1ccc2c(c1)C(=O)N(C)[C@@H]1CC[C@@H](CC(=O)NCc3ccc(OC)cc3)O[C@H]1CO2	none (no result: DAX1 inh-2)
Cc1ccc(NC2=C/C(=N/S(=O)(=O)c3cccs3)c3ccccc3C2=O)cc1	hcDAF12 agonist 5.8
CC(C)S(=O)(=O)N[C@@H]1c2cc3c(cc2[C@H](c2ccccc2)[C@H]1C)OCO3	none (no result: DAX1 inh-2)
Cn1c2ccccc2c2cc(C(=O)N3CCN(CCO)CC3)sc21	DAX1 inh-2 5.4
CC(Sc1ccccn1)C(=O)Nc1ccccc1 (centres undefined)	hgDAF12 agonist 13
O=C(CSc1nc2ccccc2nc1N1CCOCC1)N1CCN(c2cccc(C(F)(F)F)c2)CC1	none (no result: DAX1 inh-2)
